Reference: paper PMC5540273 (PLoS ONE, 2017)
Read-outs that look alike come from different tables or passages of the source.

How the values were obtained:
[1] = system: LCK; details: concentration: 1 μM, replicates: in singlicate; n = 1
[2] = system: LIMK1; details: concentration: 1 μM, replicates: in singlicate; n = 1
[3] = system: LIMK2; details: concentration: 1 μM, replicates: in singlicate; n = 1
[4] = system: T1, LKB1; details: concentration: 1 μM, replicates: in singlicate; n = 1
T1 construct: gene STK11

[5] = system: T2, LOK; details: concentration: 1 μM, replicates: in singlicate; n = 1
T2 construct: gene STK10

[6] = system: LRRK2; details: n = 1
[7] = system: LTK; details: concentration: 1 μM, replicates: in singlicate; n = 1
[8] = system: LYN; details: concentration: 1 μM, replicates: in singlicate; n = 1
[9] = system: T3, LZK; details: concentration: 1 μM, replicates: in singlicate; n = 1
T3 construct: gene MAP3K13

[10] = system: MAK; details: concentration: 1 μM, replicates: in singlicate; n = 1
[11] = concentration: 1 μM, replicates: in singlicate
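Note: KINOMEscan kinase panel screen.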

| Compound | %Inh [1] [%] | %Inh [2] [%] | %Inh [3] [%] | %Inh [4] [%] | %Inh [5] [%] | %Inh [6, 11] [%] | %Inh [7] [%] | %Inh [8] [%] | %Inh [9] [%] | %Inh [10] [%] | %Inh ([6]; 1 µM) [%] |
| --- | --- | --- | --- | --- | --- | --- | --- | --- | --- | --- | --- |
| COC(=O)Nc1nc2ccc(Oc3ccc(CC(=O)Nc4cc(C(F)(F)F)ccc4F)cc3)cc2[nH]1 [GW680903] | 22 | 1 | 7 | 0 | 78 | 33 | 0 | 7 | 28 | 37 |  |
| Fc1cc(Cl)ccc1Nc1ccnc2cc(-c3ccc(CN4CCOCC4)o3)ccc12 [GW560109] | 97 | 0 | 0 | 0 | 62 | 70 | 57 | 76 | 0 | 7 |  |
| CNc1nccc(-c2ccc3c(N)n[nH]c3c2)n1 [GSK2206003] | 19 | 0 | 0 | 5 | 23 | 1 | 27 | 0 | 0 | 29 |  |
| COc1cc(Nc2nccc(N3CCC(NS(=O)(=O)c4ccc(NC(C)=O)cc4)CC3)n2)cc(OC)c1OC [GSK1379825] | 18 | 93 | 100 | 0 | 2 | 29 | 0 | 56 | 27 | 61 |  |
| COc1ccc(NC(=O)c2ccoc2)cc1-c1ccc(C(=O)NCC2CC2)cc1 [GW810437] | 0 | 2 | 0 | 52 | 28 | 20 | 16 | 0 | 19 | 13 |  |
| O=C1NC(=O)C(c2ccccc2Cl)=C1Nc1cccc(Cl)c1 [SB-342409] | 1 | 20 | 89 | 0 | 5 | 2 | 0 | 0 | 0 | 12 |  |
| COc1ccc(C)c(Nc2ccnc(Nc3ccc(-c4cnc[nH]4)cc3)n2)c1.Cl [GW784041] | 75 | 31 | 16 | 0 | 57 | 0 | 42 | 30 | 0 | 0 |  |
| CC(C)NCC(Cc1ccccc1)NC(=O)c1cc(Br)c(-c2ccnc3[nH]ccc23)s1.Cl.Cl (stereo not drawn) [GSK1383281] | 11 | 0 | 11 | 0 | 0 | 0 | 0 | 0 | 0 | 34 |  |
| Cc1ccc(NC(=O)c2cccc(N3CCCCC3)c2)cc1-c1ccc(C(=O)NCC2CC2)cc1 [GSK1917008] | 38 | 8 | 100 | 0 | 32 | 22 | 7 | 0 | 0 | 24 |  |
| CN(c1ccc(NC(=O)N2CCN(CCCN3CCOCC3)CC2)cc1)c1ccnc(Nc2ccc(CS(C)(=O)=O)cc2)n1.Cl [GW830899] | 16 | 2 | 6 | 0 | 72 | 0 | 0 | 0 | 0 | 0 |  |
| COc1cccc2c(-c3ccncc3)c(-c3ccc(F)cc3)nn12 [GW468513] | 23 | 0 | 0 | 0 | 0 | 48 | 28 | 0 | 0 | 27 |  |
| CN(c1ccc2c(c1)nc(NCc1ccccc1)n2C)c1ccnc(Nc2ccc(CS(C)(=O)=O)cc2)n1.Cl [GW811603] | 59 | 1 | 0 | 0 | 99.5 | 0 | 37 | 52 | 0 | 33 |  |
| CN(C)CCOc1ccc(-c2cc(-c3ccc(Cl)c(O)c3)c(-c3ccncc3)[nH]2)cc1.Cl.Cl [SB-684387] | 86 | 13 | 11 | 20 | 84 | 17 | 0 | 28 | 41 | 41 |  |
| Nc1ncc(-c2ccc3nccc(-c4ccncc4)c3c2)cc1S(=O)(=O)N1CCCCC1 [GSK1693850] | 24 | 0 | 22 | 0 | 7 | 0 | 6 | 16 | 0 | 16 |  |
| Cl.N#CCc1ccc(Nc2nccc(Nc3ccc(Oc4ccccc4)cc3)n2)cc1 [GW639905] | 90.6 | 25 | 11 | 0 | 0 | 58 | 42 | 62 | 0 | 20 |  |
| Cl.Cl.NCC(NC(=O)c1cc(-c2cccnc2)c(-c2ccnc3[nH]ccc23)s1)c1ccccc1 (stereo not drawn) [GSK1323434] | 33 | 0 | 0 | 22 | 0 | 0 | 0 | 0 | 77 | 21 |  |
| CC(=O)Nc1cn2nc(Oc3cccc(NC(=O)c4cccc(C(F)(F)F)c4)c3)ccc2n1 | 99.5 | 0 | 14 | 0 | 90.1 | 8 | 0 | 97.9 | 0 | 0 |  |

| Compound | %Inh [1] [%] | %Inh [2] [%] | %Inh [3] [%] | %Inh [4] [%] | %Inh [5] [%] | %Inh [6, 11] [%] | %Inh [7] [%] | %Inh [8] [%] | %Inh [9] [%] | %Inh [10] [%] | %Inh ([6]; 1 µM) [%] |
| --- | --- | --- | --- | --- | --- | --- | --- | --- | --- | --- | --- |
| COc1cccc(CC(=O)N2CCc3cc(-c4cn(C)c5ncnc(N)c45)ccc32)c1 [GSK2608899] | 34 | 0 | 35 | 4 | 98.5 | 0 | 36 | 22 | 0 | 2 |  |
| Cl.O=C(Nc1ccc(Oc2ccc3[nH]c(NC(=O)c4ccco4)nc3c2)cc1)Nc1cc(C(F)(F)F)ccc1F [GW683134] | 98.4 | 17 | 0 | 0 | 99.7 | 65 | 74 | 70 | 0 | 19 |  |
| Cc1ccc(O)cc1Nc1ccnc2cc(-c3ccc(CN4CCCCC4)o3)ccc12 [GW557777] | 99.7 | 6 | 8 | 0 | 17 | 19 | 0 | 95.3 | 0 | 0 |  |
| O=C(Nc1n[nH]c2cc(-c3cccs3)ccc12)C1CC1 [SB-731284] | 0 | 6 | 0 | 10 | 17 | 0 | 0 | 0 | 0 | 0 |  |
| O=C(O)C(F)(F)F.O=c1[nH]ccc2nc(N[C@@H]3CCNC3)nc(Nc3ccc4c(c3)S(=O)(=O)CC4)c12 [GSK2181306] | 40 | 0 | 0 | 2 | 97.2 | 94.5 | 29 | 7 | 6 | 93.5 |  |
| Cc1nn2c(=O)cc(N3CCO[C@H](C)C3)nc2n1Cc1cccc(Cl)c1Cl [GSK2373693] | 13 | 0 | 0 | 0 | 0 | 18 | 27 | 0 | 0 | 15 |  |
| CN(C)c1ncnc2nc[nH]c12 [SKF-31736] | 0 | 0 | 0 | 0 | 2 |  | 0 | 0 | 8 | 0 | 0 |
| CC(C)c1nc(-c2cccc(NS(=O)(=O)c3c(F)cccc3F)c2)c(-c2ccnc(Nc3ccc(N4CCOCC4)nc3)n2)s1.Cl [GSK1723980] | 99.7 | 100 | 100 | 4 | 99.1 | 18 | 0 | 97.8 | 52 | 70 |  |
| Cl.Cl.NC(CNC(=O)c1cc(Br)c(-c2ccnc3[nH]ccc23)s1)c1ccccc1 (stereo not drawn) [GSK1322949] | 3 | 0 | 0 | 69 | 0 | 31 | 0 | 0 | 7 | 19 |  |
| Nc1ncnc2scc(-c3ccc(NC(=O)Cc4cc(F)ccc4F)cc3)c12.O=C(O)C(F)(F)F [SB-731254-M] | 54 | 55 | 96 | 29 | 81 | 0 | 71 | 16 | 0 | 20 |  |
| c1ccc(Oc2ccc(Nc3ccnc4cc(-c5ccc(CN6CCCCC6)o5)ccc34)cc2)nc1 [GW567143] | 88 | 0 | 0 | 6 | 39 | 35 | 0 | 6 | 12 | 4 |  |
| Nc1ncc(-c2cn[nH]c2)c2scc(-c3ccc4c(c3)CCN4C(=O)Cc3ccccc3)c12 [GSK2593067] | 96.5 | 17 | 49 | 2 | 98.6 | 52 | 67 | 80 | 0 | 10 |  |
| O=C(Nc1n[nH]c2nc(-c3ccccc3O)ccc12)C1CC1 [SB-711880] | 37 | 0 | 0 | 22 | 77 | 0 | 0 | 0 | 20 | 16 |  |
| Cc1ccccc1CC(=O)N1CCc2cc(-c3cn(C)c4ncnc(N)c34)ccc21 [GSK2603346] | 30 | 0 | 0 | 0 | 89 | 21 | 23 | 0 | 0 | 1 |  |
| CCNc1nccc(-c2c(-c3ccc(F)cc3)ncn2C2CCN(C)CC2)n1 | 11 | 0 | 7 | 0 | 0 | 0 | 0 | 0 | 0 | 0 |  |
| CC(C)(C)c1ccc(C(=O)Nc2cn3cc(-n4ccnc4)ccc3n2)cc1 | 0 | 0 | 10 | 0 | 0 | 12 | 0 | 10 | 0 | 18 |  |
